Bioassay records as filed in PubChem BioAssay.
VACV Venus inh: qHTS for Stage-Specific Inhibitors of Vaccinia Orthopoxvirus: Venus Reporter Primary qHTS; Vaccinia virus Venus reporter expression, fluorescence; Potency, µM (titrated, usually from 36.5 µM), actives largely listed as inhibitors; 330,000 compounds, 0.46% hits; calls by dose curve; tested in A549 cells; note: nearly all actives have a fitted effect of over 30% in size
AMA1-RON2 inh: qHTS for Inhibitors of AMA1-RON; Towards Development of Antimalarial Drug Lead: Primary Screen | Potency, µM (top dose mostly 58.2 µM), most hits filed as inhibitors | AlphaScreen AMA1-biotinylated RON2 peptide binding | 360,000 compounds, 0.2% hits; note: nearly all actives have a fitted effect of over 45% in size
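AMA1 (3D7) with his tag at 25 nM final met compounds first, then biotinylated RON2 peptide at 25 nM; detection used donor plus acceptor beads, 10 µg/mL apiece, read by AlphaScreen after 30 min at room temperature.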
AmpC inh detg: qHTS Inhibitors of AmpC Beta-Lactamase (assay with detergent); Potency, µM (titrated, usually from 114 µM), actives largely listed as inhibitors; 370,000 compounds, 0.041% hits; P00811; AmpC hydrolysis of nitrocefin, absorbance 480 nm, 0.01% Triton; AID 485294, 2010; note: nearly all actives have a fitted effect of over 25% in size
Target sequence (P00811 whole entry, looked up): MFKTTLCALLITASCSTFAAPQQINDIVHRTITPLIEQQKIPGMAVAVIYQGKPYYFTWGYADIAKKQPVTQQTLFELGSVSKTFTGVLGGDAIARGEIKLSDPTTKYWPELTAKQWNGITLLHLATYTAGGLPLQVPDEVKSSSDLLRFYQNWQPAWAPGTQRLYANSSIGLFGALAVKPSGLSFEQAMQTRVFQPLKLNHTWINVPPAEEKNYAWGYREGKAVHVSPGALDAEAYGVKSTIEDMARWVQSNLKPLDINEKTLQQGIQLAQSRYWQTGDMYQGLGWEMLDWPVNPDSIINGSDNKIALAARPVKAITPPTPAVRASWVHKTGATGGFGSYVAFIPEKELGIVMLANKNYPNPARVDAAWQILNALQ
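AmpC (5.3 nM in the dispensed reagent) in 20 mM phosphate pH 7.0 with 0.01% (detergent screen) or 0.0001% Triton X-100 was preincubated with compounds for 15 min at room temperature. Nitrocefin was then added from an 800 uM solution, and hydrolysis was followed at 480 nm.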
SARS PLP yeast: qHTS of Yeast-based Assay for SARS-CoV PLP | S. cerevisiae expressing SARS-CoV PLpro, growth rescue | Potency, µM (series often up to 32.9 µM), hits mostly activators | 330,000 compounds, 0.19% hits | AID 485353, 2010; calls by dose curve; note: nearly all actives have a fitted effect of over 55% in size
AmpC no deterg: qHTS Inhibitors of AmpC Beta-Lactamase (assay without detergent); P00811; Potency, µM (doses to about 57.1 µM), most hits filed as inhibitors; AID 485341, 2010; 330,000 compounds, 0.52% hits; AmpC nitrocefin hydrolysis, absorbance 480 nm, 0.0001% Triton; note: nearly all actives have a fitted effect of over 20% in size
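20 mM phosphate pH 7.0 + 0.01% (detergent screen) or 0.0001% Triton X-100; 5.3 nM AmpC reagent; cpd preinc 15 min RT; nitrocefin (800 uM stock) to start; A480 q20 s × 4 min; Activity was normalised to no-enzyme and no-compound control wells.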
VACV mCherry inh: qHTS for Stage-Specific Inhibitors of Vaccinia Orthopoxvirus: mCherry Reporter Primary qHTS; Vaccinia virus mCherry reporter infection, fluorescence; Potency, µM (series often up to 36.5 µM), hits mostly inhibitors; 310,000 compounds, 0.63% hits; AID 720579, 2013; calls by dose curve; tested in A549 cells; note: nearly all actives have a fitted effect of over 35% in size
Hits are given with their value; . = inactive; ? = inconclusive; / = not tested or not shown; [ ] = remark or other dose. Shown are actives, neighbours in structure and some others; about 1.3% of the full set was active somewhere. Unless noted, calls come from the whole dose curve; as a rule, active = well fitted curve in the direction sought with a large enough effect; inconclusive = small, poorly fitted or top-dose-only effect, or another doubt; inactive = no such curve, though single readings can be large; an effect the other way counts as inactive or inconclusive.

SMILES	VACV Venus inh	AMA1-RON2 inh	AmpC inh detg	SARS PLP yeast	AmpC no deterg	VACV mCherry inh
COC(=O)C/C=C/[C@@H](C)[C@@H](/C=N/OC[C@@H](C)[C@H](OCc1ccccc1)C(C)C)NS(=O)(=O)c1ccc(C)cc1	/	/	?	.	28µM	/
CN1C(=O)CC(c2ccccc2)Nc2ccccc21 (stereo not given)	.	.	.	.	.	.
CCc1ccc(CNCc2c(C(=O)O)n(Cc3ccc(C)cc3)c3cc(C)ccc23)cc1	?	/	.	/	/	?
Cc1c(C(=O)NNC(=O)c2csc(N3CCOCC3)n2)oc2ccc(Br)cc12	.	.	/	/	/	.
COc1ccc2[nH]c(C(=O)N/N=C/c3ccc(OC)c(O)c3)cc2c1	.	.	.	.	.	11µM
O=C(CCNC(=O)c1ccc([N+](=O)[O-])cc1)NNC(=O)c1ccncc1	/	.	.	6.3µM	.	/
Cc1nc(C)c(-c2csc(Nc3cccc(O)c3)n2)s1	.	.	.	.	.	?
CCC1CN(CCNC(=O)c2cccc3nccnc23)Cc2cc(OC)ccc2O1 (stereo not given)	.	/	/	/	/	.
CCN(CC)C(=O)C1CCCN(C/C(C)=C/c2ccccc2)C1 (stereo not given)	/	.	.	.	.	/
COc1cccc(/C=N/NC(=O)c2c(C)nc3ccc(Cl)cn23)c1O	?	.	.	.	.	3.16µM
N#CC(=C1C=C(Br)C(=NO)C=C1Cl)c1cccc2ccccc12	?	14.1µM	/	/	/	?
CCCN1CN(Cc2ccccc2)CNC1=S	.	.	.	11.2µM	.	.
CS(=O)(=O)c1ccc2nc(NC(=O)Nc3cccc(Cl)c3)sc2c1	?	.	?	.	13µM	.
Cn1ccc2c(N3CCCCC3)cc3c(c21)C1CCC3C1 (stereo not given)	.	16µM	/	/	/	.
CC(C)(C)C(=O)c1c(N)[nH]c(C(=O)c2ccccc2)c1-c1ccc(Br)cc1	.	.	/	/	/	.
Cc1csc2ncc(C(=O)N3CCc4ccccc43)c(=O)n12	.	.	/	/	/	.
Cc1cc2c(cc1C)C(c1cccc([N+](=O)[O-])c1)CC(=O)N2 (stereo not given)	1µM	.	.	.	.	0.35µM
CCCCC(=O)NC(c1ccc(OC)cc1)c1ccc2cccnc2c1O (stereo not given)	?	.	/	/	/	10µM
CSc1ccc(-c2ccc(C(=O)NCC3CCCO3)c(N3CCC(O)CC3)n2)cc1 (stereo not given)	.	/	/	/	/	.
O=C(/C=C/c1ccccc1Cl)c1ccc[nH]1	?	.	.	.	.	13µM
COc1cc2nc(N3CCN(c4cc(C)ccc4C)CC3)nc(N)c2cc1OC	10µM	.	.	.	.	?
O=C(NC(NC(=S)Nc1ccccc1Cl)C(Cl)(Cl)Cl)c1cccc(Cl)c1 (stereo not given)	?	.	.	.	.	13µM
NC(Cc1ccc(F)cc1)c1csc(Nc2cnccn2)n1 (stereo not given)	11µM	.	/	/	/	10µM
COc1cccc(Nc2ccccc2C(=O)O)c1	.	.	.	.	.	.
COc1cc(OC)cc(C(=O)N2CCCC(n3cc(C(=O)NCC(C)C)nn3)C2)c1 (stereo not given)	.	/	/	/	/	.
SMILES	VACV Venus inh	AMA1-RON2 inh	AmpC inh detg	SARS PLP yeast	AmpC no deterg	VACV mCherry inh
COc1cccc(-c2ccnc(-n3ncc(C(=O)NCC(C)(C)CN(C)C)c3C)n2)c1	.	/	/	/	/	.
CCOc1ccc(C(=O)N2CCc3ccccc32)cc1	/	.	.	.	.	/
CCN(CC)CCNC(=O)c1cc2c(-c3ccc(Cl)cc3)nn(C)c2s1	?	.	?	.	.	?
CCOC(=O)Cc1csc(NC(=O)Nc2ccc(Cl)cc2)n1	.	.	.	.	.	.
Cc1cc(C(=O)Nc2ccccc2-c2nc(CNC(=O)c3cscn3)c(C)o2)c(C)o1	.	/	/	/	/	.
Cc1ccc2nc(/C(C#N)=C/c3ccc(-c4ccc(F)cc4F)o3)[nH]c2c1	.	/	.	/	/	?
O=C(c1c[nH]c(=O)n(-c2ccccc2)c1=O)N1CCc2ccccc21	/	.	.	.	.	/
Cc1ccc(C)c(N2CCN(C(=O)c3ccc(-c4nc(COc5ccccc5)c(C)o4)cc3)CC2)c1	.	/	.	/	/	.
CCCC(=O)Nc1cccc(Oc2ccc3c(c2)C(=O)NC3=O)c1	/	.	.	.	.	/
CC(=O)Nc1ccc(N=c2cc([N+](=O)[O-])cc(Cl)n2O)cc1	?	.	.	.	.	8.9µM
COc1ccccc1/C=N/NC(=O)c1c(-c2ccccc2)noc1C	.	.	.	.	.	.
Cn1ccc2c(N3CCCC3)cc3c(c21)C1CCC3O1 (stereo not given)	.	?	/	/	/	.
COc1ccc(CCN2CCC(CNC(=O)c3cnn(-c4ccc(C)cc4)c3C3CCN(C(=O)OC(C)(C)C)CC3)CC2)cc1	11µM	/	.	/	/	?
CC1CN(Cc2cccn2-c2cccnc2)Cc2cc(Cl)ccc2O1 (stereo not given)	.	/	/	/	/	.
CN(C)S(=O)(=O)c1ccc(C(=O)Nc2nnc(-c3cccs3)o2)cc1	/	.	.	.	.	/
CC(=O)Nc1cc(C(=O)N2CCSCC2)cc2ncn(CCc3ccccn3)c12	.	/	/	/	/	.
COc1cccc(-c2ccnc(-n3ncc(C(=O)NCc4cccnc4)c3C3CC3)n2)c1	.	/	/	/	/	.
COc1ccc(NC(=S)NC(NC(=O)c2cccc(C)c2)C(Cl)(Cl)Cl)c([N+](=O)[O-])c1 (stereo not given)	?	.	.	.	4µM	?
CCC(C)N(CC(=O)Nc1cccc(C)c1C)C(=O)CCl (stereo not given)	?	.	.	.	.	4.5µM
CC(C)COc1ccc(CSCCNC(=S)Nc2ccccc2)cc1	10µM	.	.	.	.	/
Cc1ccc(Cl)cc1NC(=O)C1CCCN(S(=O)(=O)c2cccc3cccnc23)C1 (stereo not given)	.	/	.	/	/	.
COc1ccc(Cl)cc1NC(=O)c1cnc2n(c1=O)CCS2	?	.	?	.	.	2.24µM
O=C(CN1Cc2ccccc2OC(c2ccsc2)C1)NCc1ccc2c(c1)OCO2 (stereo not given)	.	/	/	/	/	.
COc1ccc(Cl)cc1NC(=O)Cn1c(=O)oc2ccccc21	.	.	.	.	.	.
Cc1nc2n(c(=O)c1CCN1CCC(c3noc4cc(F)ccc34)CC1)CCC[C@H]2O	.	/	/	/	/	.
Cc1cccc(/C=N/NC(=O)Cc2ccc(Cl)cc2)c1O	/	.	.	.	.	/
